# Experimental data taken from ChEMBL document CHEMBL1961873, “Compounds: GSK PKIS; Assays: Nanosyn kinase panel” (2012).
# Key:
# [1] = target: Tyrosine-protein kinase CSK (Homo sapiens) (UniProt P41240); settings: at 1 µM;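 note: each value is an averaged inhibition reading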
# [2] = target: T1, Discoidin domain-containing receptor 2 (Homo sapiens) (UniProt Q16832); settings: at 0.1 µM
# T1 sequence (whole entry): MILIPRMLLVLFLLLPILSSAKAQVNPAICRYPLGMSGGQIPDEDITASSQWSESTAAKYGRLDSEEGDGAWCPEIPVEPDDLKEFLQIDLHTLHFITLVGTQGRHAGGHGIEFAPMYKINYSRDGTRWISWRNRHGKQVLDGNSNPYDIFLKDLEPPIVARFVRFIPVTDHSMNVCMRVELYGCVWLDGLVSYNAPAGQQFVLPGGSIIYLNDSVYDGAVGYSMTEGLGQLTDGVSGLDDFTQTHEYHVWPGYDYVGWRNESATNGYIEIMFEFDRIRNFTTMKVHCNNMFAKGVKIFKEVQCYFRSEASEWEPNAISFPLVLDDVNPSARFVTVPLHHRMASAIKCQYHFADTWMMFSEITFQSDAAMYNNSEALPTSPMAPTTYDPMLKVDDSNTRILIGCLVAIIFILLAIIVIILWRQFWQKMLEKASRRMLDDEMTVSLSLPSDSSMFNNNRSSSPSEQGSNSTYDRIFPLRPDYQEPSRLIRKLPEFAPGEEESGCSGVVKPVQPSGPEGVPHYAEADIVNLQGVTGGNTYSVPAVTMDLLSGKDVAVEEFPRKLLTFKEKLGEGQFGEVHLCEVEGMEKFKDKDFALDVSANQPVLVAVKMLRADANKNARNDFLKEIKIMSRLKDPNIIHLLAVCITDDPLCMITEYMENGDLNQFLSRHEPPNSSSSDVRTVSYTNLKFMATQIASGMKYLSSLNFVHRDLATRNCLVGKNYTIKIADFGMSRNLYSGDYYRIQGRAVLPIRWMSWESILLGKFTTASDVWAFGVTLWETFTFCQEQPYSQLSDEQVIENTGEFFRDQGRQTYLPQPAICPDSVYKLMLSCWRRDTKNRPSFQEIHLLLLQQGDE
# [3] = target: T1, Discoidin domain-containing receptor 2 (Homo sapiens); settings: at 1 µM
# [4] = target: Epidermal growth factor receptor (Homo sapiens) (UniProt P00533); settings: at 0.1 µM
# [5] = target: Epidermal growth factor receptor (Homo sapiens) (UniProt P00533); settings: at 1 µM
# [6] = tested on: Epidermal growth factor receptor (Homo sapiens), P00533 [L858R]; settings: at 0.1 µM
# [7] = tested on: Epidermal growth factor receptor (Homo sapiens), P00533 [L858R]; settings: at 1 µM
# [8] = tested on: Epidermal growth factor receptor (Homo sapiens), P00533 [L861Q]; settings: at 0.1 µM
# [9] = tested on: Epidermal growth factor receptor (Homo sapiens), P00533 [L861Q]; settings: at 1 µM
# [10] = tested on: Epidermal growth factor receptor (Homo sapiens), P00533 [T790M]; settings: at 0.1 µM
# [11] = tested on: Epidermal growth factor receptor (Homo sapiens), P00533 [T790M]; settings: at 1 µM
# [12] = tested on: Epidermal growth factor receptor (Homo sapiens), P00533 [L858R,T790M]; settings: at 0.1 µM
# [13] = tested on: Epidermal growth factor receptor (Homo sapiens), P00533 [L858R,T790M]; settings: at 1 µM
# [14] = target: Ephrin type-A receptor 2 (Homo sapiens) (UniProt P29317); settings: at 0.1 µM
# [15] = target: Ephrin type-A receptor 2 (Homo sapiens) (UniProt P29317); settings: at 1 µM
# [16] = target: T2, Ephrin type-A receptor 3 (Homo sapiens) (UniProt P29320); settings: at 0.1 µM
# T2 sequence (whole entry): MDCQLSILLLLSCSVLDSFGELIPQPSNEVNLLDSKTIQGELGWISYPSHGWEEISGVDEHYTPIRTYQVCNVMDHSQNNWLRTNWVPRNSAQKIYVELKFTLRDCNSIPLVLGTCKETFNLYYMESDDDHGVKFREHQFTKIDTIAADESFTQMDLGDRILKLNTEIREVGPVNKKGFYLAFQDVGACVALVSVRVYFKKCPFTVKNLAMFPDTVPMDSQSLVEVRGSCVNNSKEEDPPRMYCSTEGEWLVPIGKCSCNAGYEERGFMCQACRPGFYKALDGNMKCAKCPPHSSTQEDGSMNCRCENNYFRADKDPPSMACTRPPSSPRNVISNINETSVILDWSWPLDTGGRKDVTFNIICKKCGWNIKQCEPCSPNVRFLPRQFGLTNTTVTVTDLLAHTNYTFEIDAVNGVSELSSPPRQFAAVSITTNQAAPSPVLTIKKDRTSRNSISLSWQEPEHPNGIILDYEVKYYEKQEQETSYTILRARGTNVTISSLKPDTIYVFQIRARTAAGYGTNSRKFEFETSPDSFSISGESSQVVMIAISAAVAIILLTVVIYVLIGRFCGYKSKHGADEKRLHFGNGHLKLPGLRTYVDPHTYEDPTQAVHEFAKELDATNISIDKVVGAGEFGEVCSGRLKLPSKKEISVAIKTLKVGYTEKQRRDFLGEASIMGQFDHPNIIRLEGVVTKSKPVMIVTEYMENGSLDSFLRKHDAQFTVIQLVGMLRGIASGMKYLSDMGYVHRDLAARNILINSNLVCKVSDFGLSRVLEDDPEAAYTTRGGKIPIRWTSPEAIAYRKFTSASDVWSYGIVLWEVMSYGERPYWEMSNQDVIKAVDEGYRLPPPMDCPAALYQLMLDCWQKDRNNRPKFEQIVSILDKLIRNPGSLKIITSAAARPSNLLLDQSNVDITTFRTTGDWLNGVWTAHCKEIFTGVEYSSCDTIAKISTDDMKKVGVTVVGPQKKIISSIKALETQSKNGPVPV
# [17] = target: T2, Ephrin type-A receptor 3 (Homo sapiens); settings: at 1 µM
# [18] = target: Ephrin type-A receptor 4 (Homo sapiens) (UniProt P54764); settings: at 0.1 µM
# [19] = target: Ephrin type-A receptor 4 (Homo sapiens) (UniProt P54764); settings: at 1 µM
# [20] = target: T3, Ephrin type-B receptor 2 (Homo sapiens) (UniProt P29323); settings: at 0.1 µM;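 note: reported as mean inhibition of EPHB2, from the GSK PKIS dataset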
# T3 sequence (whole entry): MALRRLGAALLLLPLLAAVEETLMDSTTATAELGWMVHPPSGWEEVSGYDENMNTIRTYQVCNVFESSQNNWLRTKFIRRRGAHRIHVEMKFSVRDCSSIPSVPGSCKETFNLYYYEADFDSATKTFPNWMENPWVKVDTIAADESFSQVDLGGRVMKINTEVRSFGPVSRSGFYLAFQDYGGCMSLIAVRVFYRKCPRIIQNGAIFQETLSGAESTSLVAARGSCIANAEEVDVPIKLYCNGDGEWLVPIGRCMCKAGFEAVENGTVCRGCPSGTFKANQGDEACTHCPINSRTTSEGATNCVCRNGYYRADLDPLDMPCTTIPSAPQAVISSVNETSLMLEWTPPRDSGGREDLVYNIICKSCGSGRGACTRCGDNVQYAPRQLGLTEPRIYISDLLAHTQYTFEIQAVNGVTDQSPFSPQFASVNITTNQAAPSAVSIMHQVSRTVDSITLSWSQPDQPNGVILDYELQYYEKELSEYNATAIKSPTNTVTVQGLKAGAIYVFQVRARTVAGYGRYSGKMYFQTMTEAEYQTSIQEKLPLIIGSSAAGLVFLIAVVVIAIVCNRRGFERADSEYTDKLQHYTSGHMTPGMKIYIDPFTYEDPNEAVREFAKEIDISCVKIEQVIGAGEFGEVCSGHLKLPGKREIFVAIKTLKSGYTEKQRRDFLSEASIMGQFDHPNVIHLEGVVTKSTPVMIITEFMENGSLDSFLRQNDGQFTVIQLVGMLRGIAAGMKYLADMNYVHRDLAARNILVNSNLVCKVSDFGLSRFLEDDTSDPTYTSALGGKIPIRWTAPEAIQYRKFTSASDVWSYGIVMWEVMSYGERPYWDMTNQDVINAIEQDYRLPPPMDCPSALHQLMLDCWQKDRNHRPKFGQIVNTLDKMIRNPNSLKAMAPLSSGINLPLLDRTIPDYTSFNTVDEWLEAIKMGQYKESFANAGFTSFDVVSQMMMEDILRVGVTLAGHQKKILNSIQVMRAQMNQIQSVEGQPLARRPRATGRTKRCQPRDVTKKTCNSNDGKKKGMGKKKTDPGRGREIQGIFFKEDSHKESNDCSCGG
# Chain of Epidermal growth factor receptor (Homo sapiens), P00533 [L858R,T790M] (P00533 whole entry T790M/L858R, looked up): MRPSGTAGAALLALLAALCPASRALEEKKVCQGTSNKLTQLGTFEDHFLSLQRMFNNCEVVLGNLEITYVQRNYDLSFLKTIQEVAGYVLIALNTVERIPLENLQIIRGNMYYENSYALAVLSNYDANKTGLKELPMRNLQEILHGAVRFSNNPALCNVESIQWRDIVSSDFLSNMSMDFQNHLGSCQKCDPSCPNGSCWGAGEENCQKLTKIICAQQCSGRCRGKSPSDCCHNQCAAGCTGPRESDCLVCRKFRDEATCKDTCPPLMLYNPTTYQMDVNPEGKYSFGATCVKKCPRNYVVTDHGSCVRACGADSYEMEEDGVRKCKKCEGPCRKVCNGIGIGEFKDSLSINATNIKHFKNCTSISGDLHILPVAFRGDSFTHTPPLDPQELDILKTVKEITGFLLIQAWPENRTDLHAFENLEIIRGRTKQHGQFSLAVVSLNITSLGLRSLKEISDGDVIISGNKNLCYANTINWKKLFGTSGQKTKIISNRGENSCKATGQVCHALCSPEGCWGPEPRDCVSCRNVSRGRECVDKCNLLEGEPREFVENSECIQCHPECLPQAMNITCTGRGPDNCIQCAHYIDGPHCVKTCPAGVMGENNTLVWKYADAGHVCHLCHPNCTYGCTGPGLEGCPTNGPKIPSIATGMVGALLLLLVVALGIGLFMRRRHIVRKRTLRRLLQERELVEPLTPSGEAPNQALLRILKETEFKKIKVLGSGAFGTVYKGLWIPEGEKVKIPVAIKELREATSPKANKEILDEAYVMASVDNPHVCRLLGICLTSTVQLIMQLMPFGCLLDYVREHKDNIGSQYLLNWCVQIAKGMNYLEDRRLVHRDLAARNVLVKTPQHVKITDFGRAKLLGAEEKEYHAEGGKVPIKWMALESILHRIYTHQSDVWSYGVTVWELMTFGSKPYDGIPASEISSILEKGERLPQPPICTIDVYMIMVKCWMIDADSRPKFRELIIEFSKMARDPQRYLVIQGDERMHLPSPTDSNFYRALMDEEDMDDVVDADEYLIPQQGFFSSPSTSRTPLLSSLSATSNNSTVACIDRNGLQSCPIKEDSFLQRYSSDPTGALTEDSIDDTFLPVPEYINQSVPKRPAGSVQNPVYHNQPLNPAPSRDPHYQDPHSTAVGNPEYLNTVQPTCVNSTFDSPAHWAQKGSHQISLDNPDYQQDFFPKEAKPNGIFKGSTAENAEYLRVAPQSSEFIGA
# Chain of Ephrin type-A receptor 4 (Homo sapiens) (P54764 whole entry): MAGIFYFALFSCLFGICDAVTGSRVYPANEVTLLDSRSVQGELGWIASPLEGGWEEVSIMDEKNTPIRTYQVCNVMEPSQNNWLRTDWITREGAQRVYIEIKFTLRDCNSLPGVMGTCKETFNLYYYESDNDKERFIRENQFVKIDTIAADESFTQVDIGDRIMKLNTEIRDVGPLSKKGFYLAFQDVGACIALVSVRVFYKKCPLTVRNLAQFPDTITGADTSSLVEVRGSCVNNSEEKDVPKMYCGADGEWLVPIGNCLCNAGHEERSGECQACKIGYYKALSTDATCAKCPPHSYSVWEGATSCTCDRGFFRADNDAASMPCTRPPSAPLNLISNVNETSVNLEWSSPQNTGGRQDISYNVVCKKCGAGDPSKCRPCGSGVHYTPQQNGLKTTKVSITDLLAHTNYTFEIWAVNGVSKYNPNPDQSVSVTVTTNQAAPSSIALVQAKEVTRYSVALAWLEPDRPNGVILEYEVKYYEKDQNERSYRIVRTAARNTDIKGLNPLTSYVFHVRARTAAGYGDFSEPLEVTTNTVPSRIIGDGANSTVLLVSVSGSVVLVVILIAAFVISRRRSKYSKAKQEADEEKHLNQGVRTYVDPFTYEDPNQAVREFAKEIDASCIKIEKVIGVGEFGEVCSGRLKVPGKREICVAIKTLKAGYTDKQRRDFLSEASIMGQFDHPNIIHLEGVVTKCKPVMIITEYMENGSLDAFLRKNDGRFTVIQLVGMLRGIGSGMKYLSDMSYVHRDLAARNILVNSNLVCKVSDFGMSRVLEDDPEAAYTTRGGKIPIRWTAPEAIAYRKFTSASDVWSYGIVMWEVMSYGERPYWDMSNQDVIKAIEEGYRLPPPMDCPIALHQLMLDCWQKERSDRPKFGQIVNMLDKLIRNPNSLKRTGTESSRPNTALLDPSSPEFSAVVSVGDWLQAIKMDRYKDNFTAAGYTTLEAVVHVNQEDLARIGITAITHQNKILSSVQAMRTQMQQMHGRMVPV
# Chain of Epidermal growth factor receptor (Homo sapiens), P00533 [L858R] (P00533 whole entry L858R): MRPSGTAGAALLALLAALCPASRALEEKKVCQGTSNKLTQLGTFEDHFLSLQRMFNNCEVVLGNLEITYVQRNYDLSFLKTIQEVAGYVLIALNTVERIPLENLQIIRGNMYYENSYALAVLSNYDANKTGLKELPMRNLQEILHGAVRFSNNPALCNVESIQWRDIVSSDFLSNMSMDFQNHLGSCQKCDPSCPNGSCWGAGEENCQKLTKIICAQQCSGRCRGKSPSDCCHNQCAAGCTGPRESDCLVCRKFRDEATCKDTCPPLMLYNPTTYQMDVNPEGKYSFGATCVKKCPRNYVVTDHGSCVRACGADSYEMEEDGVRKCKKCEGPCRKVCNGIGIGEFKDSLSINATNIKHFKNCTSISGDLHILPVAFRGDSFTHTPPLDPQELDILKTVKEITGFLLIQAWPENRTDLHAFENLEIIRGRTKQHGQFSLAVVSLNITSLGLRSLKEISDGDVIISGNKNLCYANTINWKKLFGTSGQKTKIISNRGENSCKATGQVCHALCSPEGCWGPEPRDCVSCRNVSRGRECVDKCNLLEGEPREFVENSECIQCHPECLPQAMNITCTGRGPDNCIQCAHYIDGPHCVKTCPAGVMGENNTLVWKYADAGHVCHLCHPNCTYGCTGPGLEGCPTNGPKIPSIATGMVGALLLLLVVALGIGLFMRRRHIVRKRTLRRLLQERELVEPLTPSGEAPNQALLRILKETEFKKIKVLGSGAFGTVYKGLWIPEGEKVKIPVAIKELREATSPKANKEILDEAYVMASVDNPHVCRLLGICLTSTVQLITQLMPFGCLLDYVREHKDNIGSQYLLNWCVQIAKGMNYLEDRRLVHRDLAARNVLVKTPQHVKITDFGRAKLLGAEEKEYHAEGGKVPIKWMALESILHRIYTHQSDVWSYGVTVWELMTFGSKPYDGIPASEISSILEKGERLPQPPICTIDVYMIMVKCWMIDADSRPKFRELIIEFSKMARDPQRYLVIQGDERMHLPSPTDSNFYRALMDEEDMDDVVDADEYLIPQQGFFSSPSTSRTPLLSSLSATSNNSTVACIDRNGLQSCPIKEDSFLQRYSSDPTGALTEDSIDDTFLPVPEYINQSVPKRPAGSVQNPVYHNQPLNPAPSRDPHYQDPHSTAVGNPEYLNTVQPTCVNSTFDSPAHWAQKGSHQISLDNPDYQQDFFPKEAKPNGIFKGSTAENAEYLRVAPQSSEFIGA
# Chain of Epidermal growth factor receptor (Homo sapiens) (P00533 whole entry): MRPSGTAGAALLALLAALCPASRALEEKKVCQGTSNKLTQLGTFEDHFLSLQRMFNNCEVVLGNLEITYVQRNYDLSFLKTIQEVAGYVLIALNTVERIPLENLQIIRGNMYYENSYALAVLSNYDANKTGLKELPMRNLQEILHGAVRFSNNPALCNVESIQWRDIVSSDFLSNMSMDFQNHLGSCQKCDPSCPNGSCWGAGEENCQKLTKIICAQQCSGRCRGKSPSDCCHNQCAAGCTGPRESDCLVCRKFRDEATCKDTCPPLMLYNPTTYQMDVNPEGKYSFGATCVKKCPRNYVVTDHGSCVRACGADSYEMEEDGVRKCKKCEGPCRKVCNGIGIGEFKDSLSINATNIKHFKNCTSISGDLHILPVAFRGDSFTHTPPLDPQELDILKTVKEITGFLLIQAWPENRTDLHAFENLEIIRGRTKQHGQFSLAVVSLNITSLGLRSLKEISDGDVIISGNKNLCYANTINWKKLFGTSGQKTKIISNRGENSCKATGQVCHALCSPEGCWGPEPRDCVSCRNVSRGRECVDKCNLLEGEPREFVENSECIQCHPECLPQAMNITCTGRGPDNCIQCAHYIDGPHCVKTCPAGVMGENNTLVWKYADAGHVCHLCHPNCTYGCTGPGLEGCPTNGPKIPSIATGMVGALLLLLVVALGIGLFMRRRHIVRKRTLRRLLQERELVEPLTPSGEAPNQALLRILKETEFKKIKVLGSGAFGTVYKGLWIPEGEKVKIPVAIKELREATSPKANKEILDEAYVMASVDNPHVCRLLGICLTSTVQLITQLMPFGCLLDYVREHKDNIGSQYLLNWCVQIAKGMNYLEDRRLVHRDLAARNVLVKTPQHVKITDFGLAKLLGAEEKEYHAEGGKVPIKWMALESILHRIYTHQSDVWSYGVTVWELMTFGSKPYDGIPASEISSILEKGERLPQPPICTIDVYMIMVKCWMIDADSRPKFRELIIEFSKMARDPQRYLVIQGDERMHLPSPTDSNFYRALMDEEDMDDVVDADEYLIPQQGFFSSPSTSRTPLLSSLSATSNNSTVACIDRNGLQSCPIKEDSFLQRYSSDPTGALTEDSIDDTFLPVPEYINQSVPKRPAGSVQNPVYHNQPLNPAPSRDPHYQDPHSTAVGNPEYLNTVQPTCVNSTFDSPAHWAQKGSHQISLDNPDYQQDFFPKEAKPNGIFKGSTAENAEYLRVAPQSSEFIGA
# Chain of Tyrosine-protein kinase CSK (Homo sapiens) (P41240 2-450 limits assumed): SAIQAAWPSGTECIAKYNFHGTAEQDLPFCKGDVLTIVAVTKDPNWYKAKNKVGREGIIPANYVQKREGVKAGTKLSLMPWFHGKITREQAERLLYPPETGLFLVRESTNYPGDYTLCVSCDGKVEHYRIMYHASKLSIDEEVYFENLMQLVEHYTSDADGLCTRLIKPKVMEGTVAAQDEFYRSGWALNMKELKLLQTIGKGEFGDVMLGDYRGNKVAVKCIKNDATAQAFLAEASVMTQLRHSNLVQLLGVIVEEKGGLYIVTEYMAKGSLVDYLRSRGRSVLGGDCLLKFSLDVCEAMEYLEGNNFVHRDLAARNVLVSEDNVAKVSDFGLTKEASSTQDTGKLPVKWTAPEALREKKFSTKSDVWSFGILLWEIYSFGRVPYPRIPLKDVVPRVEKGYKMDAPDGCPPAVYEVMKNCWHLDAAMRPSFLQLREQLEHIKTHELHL
SMILES,inhibition [1],inhibition [2],inhibition [3],inhibition [4],inhibition [5],inhibition [6],inhibition [7],inhibition [8],inhibition [9],inhibition [10],inhibition [11],inhibition [12],inhibition [13],inhibition [14],inhibition [15],inhibition [16],inhibition [17],inhibition [18],inhibition [19],inhibition [20]
Cc1cc(-c2ccco2)cc(C)c1/C=C/c1cncc(-c2nn[nH]n2)c1,3.48%,-0.16%,0.34%,3.32%,6.27%,0.25%,0.27%,-0.29%,2.11%,1.06%,1.13%,-2.33%,0.17%,1.36%,1.78%,-0.31%,0.86%,1.64%,3.95%,-9.41%
Nc1nonc1-c1nc2cnccc2n1C1CCCCC1,-6.81%,0.11%,1.77%,1.9%,7.55%,0.62%,0.1%,-0.81%,-3.23%,-2.97%,-2.94%,-0.65%,-0.53%,-4.45%,-4.85%,-7.25%,-1.98%,-4.61%,-3.51%,-7.08%
NC(=O)c1sc(-n2cnc3cc(C(F)(F)F)ccc32)cc1OCc1ccccc1Br,-1.04%,1.02%,1.34%,3.48%,6.56%,-1.95%,0.99%,1.64%,1.19%,0.21%,0.23%,-0.11%,-0.24%,2.18%,0.32%,3.31%,1.36%,4.57%,8.16%,-4.03%
CCn1c(-c2nonc2N)nc2c(C#CC(C)(C)O)ncc(OC[C@@H]3CCCN3)c21,-0.82%,1.15%,2.67%,-1.23%,1.8%,-0.72%,2.58%,-0.11%,-1.31%,-0.72%,-0.11%,4.31%,-0.19%,1.83%,0.02%,0.32%,-1.12%,-0.1%,2.58%,-7.23%
Fc1ccc(-c2ncn(C3CCNCC3)c2-c2ccnc(Oc3ccccc3)n2)cc1,3.34%,1.18%,1.96%,8.94%,11.7%,3.24%,12.9%,3.69%,6.82%,0.12%,2.3%,-1.55%,0.47%,-5.61%,-5.64%,-1.44%,-1.53%,4.92%,5.9%,5.55%
CCn1c(-c2nonc2N)nc2c(C#CC(C)(C)O)nc(O[C@@H](CN)c3ccccc3)cc21,-5.08%,-0.22%,0.1%,1.88%,7.41%,-1.92%,4%,-0.6%,-1.72%,-1.47%,-1.37%,0.5%,-1.45%,-2.73%,-4.53%,-1.47%,-0.7%,-1.14%,-4.76%,-2.94%
NS(=O)(=O)c1ccc(N/C=C2\C(=O)Nc3ccc4ncsc4c32)cc1,3.86%,1.19%,3.5%,2.49%,5.22%,4.28%,5.3%,2.44%,3.42%,0.93%,0.85%,4.07%,3.15%,1.01%,1.66%,3.37%,6.86%,8.05%,22.4%,9.09%
NS(=O)(=O)c1ccc(-c2ccc3c(NC(=O)C4CC4)n[nH]c3c2)cc1,2.04%,0.39%,1.56%,1.61%,5.25%,0.79%,1.74%,2.23%,-1.61%,0.83%,-0.38%,-1.39%,1.78%,3%,1.18%,2.34%,2.31%,4.83%,1.43%,7.57%
COc1cc2c(cc1Nc1nc(Nc3ccsc3C(N)=O)c3cc[nH]c3n1)N(C(=O)CN(C)C)CCC2,-4.71%,2.81%,5.59%,–,–,0.26%,20.5%,0.9%,8.73%,8.68%,55%,29.8%,77.5%,1.21%,-1.44%,1.88%,-0.28%,0.13%,4.13%,-6.85%
COc1cccc(-n2ncc3c(N/N=C/c4ccncc4)ncnc32)c1,16.8%,2.12%,9.37%,3.52%,28.8%,20.7%,73.3%,7.71%,35.5%,2.99%,5.66%,3.61%,8.8%,3.25%,15.8%,5.89%,6.97%,11.1%,35.5%,8.96%
COc1cc(C=NNc2ncnc3c2cnn3Cc2ccccc2)ccc1O,2.56%,-0.76%,5.7%,22.5%,66.8%,64.3%,75.5%,23.4%,30.6%,-3.01%,-3.25%,-1.62%,-0.48%,15.6%,32.4%,-4.93%,3.27%,6.93%,21.7%,-3.14%
CCn1c(-c2nonc2N)nc2c(C#CCN)ncc(OCCCN)c21,2.55%,3.32%,3.8%,2.15%,8.32%,2.24%,5.46%,-0.07%,9.43%,-0.87%,5.94%,3.07%,5.28%,5.32%,1.78%,-2.35%,-1%,-3.41%,3.82%,-6%
CCn1c(-c2nonc2N)nc2c(C#CC(C)(C)O)ncc(OCC3CCNCC3)c21,3.99%,-0.24%,1.71%,-3.91%,-3.68%,2.79%,6.24%,3.74%,2.43%,1.64%,3.59%,2.99%,3.17%,-2.64%,-3.81%,-0.49%,-1.92%,7.43%,7.66%,1.63%
COc1cccc(COc2cc(-n3cnc4ccccc43)sc2C(N)=O)c1,0.56%,-1.78%,-0.4%,-1.6%,1.95%,-4.25%,2.72%,-1.17%,-0.04%,-1.14%,-0.01%,-1.88%,-1.62%,1.52%,1.85%,2.67%,-0.49%,-0.79%,3.39%,-2.9%
